SW480 rereplic – inducers of DNA re-replication in SW480 colon cancer cells | AID 624297 | Potency, µM (top dose mostly 46.1 µM), for the others: top-dose re-replication activation, actives largely listed as activators | actives 1.8% (n = 340,000) | SW480 DNA re-replication, Hoechst DNA content imaging, 48 h; note: % of control where 0% means no effect; nearly all actives have a fitted effect of over 55% in size
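Image-based read-out: total Hoechst fluorescence of nuclei (405 nm excitation, 500-530 nm emission), with hits raising the fraction of high-intensity nuclei. SW480 colon cells incubated 48 hr with compounds at 37 C.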
MCF10A rerep – DNA re-replication induction in MCF 10a cells. actives 2.9% (n = 350,000). Potency, µM (titrated, usually from 46.1 µM), for inactives: at the top dose activity, positive = re-replication, usual class: activators. MCF 10A DNA re-replication, Hoechst nuclear intensity, 48 h; note: % of control where 0% means no effect; nearly all actives have a fitted effect of over 50% in size
ELG1 repair inh – inhibitors of ELG1-dependent DNA repair in HEK293T cells; AID 504467; Potency, µM (highest dose often 46.1 µM), without a hit: at the top dose activity change, negative = inhibition, usual class: inhibitors; actives 2.3% (n = 330,000); HEK293T ELG1-luciferase reporter, luminescence, 16 h; DNA damage induced by 5-fluorouridine; note: % is set by controls: 0 for no effect and ±100 for the full control effect; nearly all actives have a fitted effect of over 55% in size
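Quantitative HTS, concentration-response format. 2,000 cells/well co-treated with 5-fluorouridine and compound, 16 hr in 5% CO2 at 37 °C; ONE-Glo luminescence read after 30 min.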
KB-V1 MDR tox – kills drug-selected multidrug resistant KB-V1 cells. KB-V1 MDR cells viability, CellTiter-Glo, 72 h. Potency, µM (highest dose often 46.1 µM), usual class: cytotoxic. actives 3.4% (n = 400,000). AID 1347076; note: % is set by controls: 0 for no effect and ±100 for the full control effect; nearly all actives have a fitted effect of over 60% in size
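Cytotoxicity via CellTiter-Glo luminescence after 72 h compound exposure at 37 degrees C. Cells: drug-selected KB-V1 line, DMEM phenol-red free plus 10% FBS. Compounds tested at multiple concentrations; normalized data fitted to concentration-effect curves.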
KB-3-1 tox – KB-3-1 parental cell cytotoxicity; KB-3-1 viability, CellTiter-Glo ATP luminescence, 72 h; Potency, µM (titrated, usually from 46.1 µM), usual class: cytotoxic; actives 1.4% (n = 400,000); note: % is set by controls: 0 for no effect and ±100 for the full control effect; nearly all actives have a fitted effect of over 60% in size
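Parental KB-3-1 viability, qHTS format: 72 h compound exposure, 37 °C; CellTiter-Glo; media-only wells and DMSO plates as controls; concentration-effect fits on corrected data.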
* marks the source's active call; other numbers are inactive results; i = inactive; u = inconclusive; x = no result shown; ! = repeats disagree; [ ] = dose if it differs, or a comment. Compounds with a hit are over-represented: about 8.1% of the library has one in this group of screens. Calls come from the whole dose curve; as a rule, active = well fitted curve in the direction sought with a large enough effect; inconclusive = small, poorly fitted or top-dose-only effect, or another doubt; inactive = no such curve, though single readings can be large; an effect the other way counts as inactive or inconclusive. Potency is the fitted concentration of half-maximal effect.

SMILES | SW480 rereplic | MCF10A rerep | ELG1 repair inh | KB-V1 MDR tox | KB-3-1 tox
O=c1c2ccccc2nc2c3ccccc3c(NCCN3CCOCC3)nn12 | x | x | 0% | x | x
Cn1cc(/C=C(\C#N)C(=O)Nc2ccccc2O)c2ccccc21 | 0% | -19% | 8.2µM* | i | i
CCc1nn(C(C)C(=O)N(C)Cc2ccccc2)c(=O)c2cc3occc3n12 (configuration not stated) | -11% | 0% | -2% | i | i
O=C(CSc1nnc2ccccn12)Nc1ccccc1[N+](=O)[O-] | x | x | x | i | i
CCCn1c(SCC(=O)N(C)C2CCCCC2)n[nH]c1=O | x | x | x | i | i
NNc1ccc2nnc(C(F)(F)C(F)(F)C(F)(F)F)n2n1 | 2% | 0% | -2% | u | i
COC1=C(N)C(=O)c2nc(C)ccc2C1=O | u | 11% | x | u | 4.6µM*
Cc1ccc(Nc2c(-c3ccco3)nc3ccc(C)cn23)cc1 | x | x | x | i | i
CCC(=O)Nc1c(C)nn(-c2ccc(C)c(C)c2)c1C | -3% | -43% | u | i | i
CS(=O)(=O)N(CC(=O)NCCSC1CCCCC1)c1ccc2c(c1)OCO2 | 11% | 8% | -2% | 18µM* | i
COc1ccc(Oc2ccc3c(C(F)(F)F)cc(C(F)(F)F)nc3n2)cc1 | 1% | 6% | -1% | 16µM* | i
CCOC(=O)c1c(C)[nH]c(C(C)=NNC(=O)c2cccs2)c1C | 10% | u | u | i | i
Cc1ccc(-n2[nH]c(C)c(C=Nc3ccc4[nH]c(=O)[nH]c4c3)c2=O)cc1C | u | u | 27% | u | u
CCc1ccccc1Nc1cc(C(=O)NCCCN(C)C2CCCCC2)c2ccccc2n1 | x | x | x | i | i
O=C(C1=C[C@H](c2csc3ccccc23)C[C@H](OCc2ccc(CO)cc2)O1)N1CCN(Cc2ccc3c(c2)OCO3)CC1 | -10%[9.22 µM] | 23µM* | u | i | i
Cc1nn(C)c2c1c(C(F)(F)F)cc(=O)n2C(C)C(=O)NCCc1ccccc1 (configuration not stated) | x | x | x | i | i
COc1ccc(N2CCN(C(=O)c3ccc(F)cc3)CC2)c([N+](=O)[O-])c1 | -99% | -27% | u | u | i
CC(C)(C)OC(=O)N1CCc2onc(-c3ccc(Br)cc3)c2C1=O | x | x | x | i | i
N#Cc1ncc(-c2ccc3c(c2)OCCOCCOCCOCCO3)nc1C#N | u | 18µM* | 1% | i | u
COc1ccc(-n2c(=O)c3sc4ccccc4c3n(CC(=O)Nc3ccccc3F)c2=O)cc1 | x | x | x | i | i
COc1ccccc1NC(=O)c1nc(SCc2ccccc2F)ncc1Cl | x | x | x | i | i
COC1(OC)C(=N/O)/C(=N\O)CCC1O (configuration not stated) | 13% | 16µM* | -1% | i | i
Cc1ccc(S(=O)(=O)N2CCN(c3cc4c(cc3[N+](=O)[O-])n(C)c(=O)n4C)CC2)cc1 | -11% | 19% | 7.3µM* | i | i
CCOc1cccc(C(=O)Nc2ccc3oc(-c4cccnc4)nc3c2)c1 | 8% | u | 18µM* | u | i
CCOC(=O)c1c(S(=O)(=O)N2CCCC(C(=O)Nc3ccc(C)cn3)C2)c(C)n(C)c1C (configuration not stated) | -20% | 3% | 6% | i | i
SMILES | SW480 rereplic | MCF10A rerep | ELG1 repair inh | KB-V1 MDR tox | KB-3-1 tox
COC(=O)c1oc2ccccc2c1NC(=O)c1ccccc1O | 10µM* | -34% | u | u | i
Cc1ccc(C(=O)Nc2nc(C)c(C(=O)Nc3ccc4c(c3)CCC4)s2)cc1 | 5.8µM* | 1µM* | u | 2.9µM* | 21µM*
O=C1NCCc2c1[nH]c1ccccc21 | -3% | 5% | -1% | 6.5µM* | u
O=C(CN1C(=O)c2cccc3cccc1c23)N1CCN(c2ccccc2)CC1 | u | 23µM* | 28% | i | i
CCCCNC(=O)N1CCc2ccccc2C1 | 23µM* | 2% | u | i | i
Cc1ccc(-c2nnc3ccc(SCC(=O)c4ccccc4)nn23)cc1 | x | x | x | i | i
Cc1cccc2c1N(C)C(=O)C2=O | -1% | u | 9% | i | i
c1ccc2c(Nc3ccc(N4CCOCC4)cc3)nc(N3CCOCC3)nc2c1 | u | u | 9.2µM* | u | i
[2H]c1c([2H])c([2H])c(-c2nc(N3CCCCCC3)sc2C(=O)c2ccccc2)c([2H])c1[2H] | u | 7.3µM* | u | i | i
COC(=O)c1ccc(-n2c(C)cc(C(=O)CSc3ccc(NC(C)=O)cc3)c2C)cc1 | -4% | u | u | u | i
CCNc1cccc(S(=O)(=O)N2CCCN(S(=O)(=O)c3ccc4c(c3)OCCO4)CC2)c1 | x | x | x | i | i
CCOc1cc(C(=S)N2CCOCC2)ccc1OS(=O)(=O)c1ccc(C)cc1 | 2% | 0% | u | i | i
CCCN1CCc2c(sc3nc(SCC)n(-c4ccc(OC)cc4)c(=O)c23)C1 | 12% | 21µM* | -4% | i | i
C=CCN1C(=O)N/C(=C/c2ccc(N3CCOCC3)o2)C1=O | 5.8µM* | 5.8µM* | u | x | x
Oc1nc(Nc2ccccc2)sc1/C=C1\C=Nc2ccccc21 | 16% | 21µM* | u | i | i
CCOc1ccc(N2C(=O)CC(SC(=NC)Nc3ccc4c(c3)OCO4)C2=O)cc1 (configuration not stated) | -1% | -1% | 26µM* | i | i
CC(=O)Nc1ccc(/C=C/c2ccnc3ccccc23)cc1 | x | x | x | i | i
Cc1nn(-c2ccc(F)cc2)c(-n2cccc2)c1C(=O)N1CCN(C(=O)c2ccco2)CC1 | 4% | 4% | -4% | i | i
Cc1cc(-n2c(C)cc(C(=O)CSc3nnnn3-c3ccc(Cl)cc3)c2C)no1 | -13% | 6.5µM* | -22% | i | i
COCCCNCCOCCOc1ccc(Cl)cc1C(C)(C)C | u | 18µM* | -13% | 18µM* | i
COCCCNC(=O)c1ccc(Cn2c(=O)c3ccccc3n(Cc3ccccc3C#N)c2=O)cc1 | 21% | 23µM* | u | i | u
COc1ccccc1N=Cc1c(C)c(C#N)c2[nH]c3ccccc3n2c1=O | -2% | u | 5% | i | i
COc1ccc(CN2CCCCCC2)cc1Br | -6% | 1% | -4% | u | i
O=C(NC1CCCCC1)C(c1ccc2ncccc2c1)N(Cc1ccccc1)C(=O)c1ccc2c(c1)OCCO2 (configuration not stated) | -3% | 0% | u | i | i
Cc1c(CC(=O)N2CCN(C(=O)C3COc4ccccc4O3)CC2)c(=O)oc2cc(O)ccc12 (configuration not stated) | u | 0% | 0.73µM* | i | i
